Bioassay records (PubChem BioAssay)
In the library only some 3.6% were active in any assay of this set; here they are far more common.
Nrf2 ARE act: activates Nrf2 signaling. 0.31% of 410,000 active. Potency, µM (series often up to 46.1 µM), for the others: at the top dose activation, usual class: activators. AID 624171. AREc32 ARE-luciferase reporter (MCF7-derived line), luminescence, 24 h; also: % of control where 0% means no effect; nearly all actives have a fitted effect of over 65% in size
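Quantitative high-throughput format: AREc32 reporter cells, 1000 per well, received compound by pin transfer and were incubated 24 hr at 37 deg C, 5% CO2, before Steady-Glo luminescence detection.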
Nrf2 block: inhibitors of Nrf2 signaling; A549 ARE-Fluc reporter, luciferase luminescence, 18-24 h; Potency, µM (top dose mostly 46 µM), for the others: at the top dose activity change, negative = inhibition, hits mostly inhibitors; 2.1% of 360,000 active; also: % is scaled to controls: 0 for no effect and ±100 for the full control effect; nearly all actives have a fitted effect of over 60% in size
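Cells were seeded and rested 2 h, then exposed to compounds for 18-24 h. CellTiter-Fluor was read first as a viability measure. BugLite was added 15 min before the final luminescent read of ARE-luciferase activity in A549 cells.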
TGFb SMAD3 inh: TGF-b pathway inhibition. AID 588855. 1.2% of 410,000 active. HepG2 CAGA-GFP TGF-b/SMAD3 reporter, GFP fluorescence, 18 h; TGF-beta stimulated, 500 pg/mL final. Potency, µM (highest dose often 46.1 µM), for inactives: at the top dose activity, negative = inhibition, usual class: inhibitors; also: % is scaled to controls: 0 for no effect and ±100 for the full control effect; nearly all actives have a fitted effect of over 65% in size
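Inhibition of TGF-beta-driven CAGA-GFP reporter expression in HEPG2 cells is measured by cellular GFP fluorescence after 18 h stimulation with 500 pg/mL recombinant TGF-beta in 1% FBS medium at 37 degrees C.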
HepG2 tox: HepG2 cytotoxicity, counter-screen for TGF-b inhibitors; AID 588856; 0.76% of 410,000 active; Potency, µM (series often up to 46.1 µM), for inactives: at the highest dose activity change, negative = cytotoxicity, actives largely listed as cytotoxic; HepG2 CAGA-GFP viability, ATP luminescence, 18 h
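CellTiter-Glo luminescence gave cytotoxicity after 18 hours at 37 degrees C. The cells were HepG2 CAGA-GFP in 1% FBS DMEM, stimulated with 500 pg/mL TGF-beta after compound addition. %Activity was normalised to no-cell wells (complete cell-killing) and DMSO (no toxicity), and curves were fitted and classified.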
A549 tox: counter-screen for Nrf2 inhibitors: cytotoxicity in A549 cells | A549 ARE-Fluc cells, CellTiter-Fluor viability, 18-24 h | Potency, µM (highest dose often 46 µM), inactives show top-dose activity change, negative = cytotoxicity, actives largely listed as inhibitors | 0.16% of 390,000 active; also: % is scaled to controls: 0 for no effect and ±100 for the full control effect
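A549 ARE_Fluc cells in 5% FBS OPTI-MEM were exposed to compounds in concentration-response for 18-24 h at 37 deg C. Viability was read by CellTiter-Fluor fluorescence (Ex 405/Em 525) after 30 min, before the luciferase read.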
The depositor's hits bear a star; u = inconclusive; x = no result shown; ! = a repeat was not active; [ ] = dose if it differs, or a comment. Calls follow the shape of the dose curve; as a rule, active = well fitted curve in the direction sought with a large enough effect; inconclusive = small, poorly fitted or top-dose-only effect, or another doubt; inactive = no such curve, though single readings can be large; an effect the other way counts as inactive or inconclusive. Potency is read from the fitted curve at half-maximal effect.

SMILES	Nrf2 ARE act	Nrf2 block	TGFb SMAD3 inh	HepG2 tox	A549 tox
O=C(/C=C/c1cccs1)c1cc(Br)ccc1OC(=O)N1CCOCC1	9%	u	-4%	11µM*	-11%
NC(c1csc(NC(=O)Nc2ccccc2Cl)n1)C1CCCCC1 (centres undefined)	0%[9.22 µM]	x	u	-89%	x
CC1(Cc2ccccc2Cl)C(=O)Nc2ccc(OC(F)(F)F)cc21 (centres undefined)	0%[9.22 µM]	x	11µM*	-90%	x
COC(=O)c1c(NC(=O)c2cc3nc(-c4ccc(OC)cc4)cc(C(F)(F)F)n3n2)sc2c1CCCC2	0%	x	1%	3%	-4%
Cn1nc(-c2ccccn2)nc2c(=O)n(C)c(=O)nc1-2	-3%	3.7µM*	2.2µM*	2.8µM*	3.3µM*
CC1CCCN(C(=O)c2ccc(OC3CCN(CCc4ccccc4)CC3)cc2)C1 (centres undefined)	0%	16µM*	-1%	-10%	1%
CCOc1ccc(-c2cc(C(=O)NCCCN3CCN(CC)CC3)c3ccccc3n2)cc1	5%	x	29%	20µM*	-2%
COc1ccc(OCC2c3cc(OC)c(OC)cc3CCN2C(=O)c2c(F)cccc2F)cc1 (centres undefined)	4%	x	-9%	-33%	13%
CC[N+](C)(C)c1ccc(/C=C/c2ccc3ccccc3n2)cc1	x	x	6.3µM*	-56%	x
CCCCCn1c(=N)n(CC(O)COc2ccccc2OC)c2ccccc21 (centres undefined)	-5%	-21%	11µM*	-84%	u
O=[N+]([O-])c1ccc(/C=N/n2cnc3ccccc32)s1	0%	u	u	8.9µM*	u
COc1ccc(N2CCN(C(c3cccs3)c3nnnn3C3CCCC3)CC2)cc1 (centres undefined)	0%	-9%	-20%	-23%	-14%
COc1ccc(-c2nc(Cn3c(SCc4ccc(F)cc4)nc4cccnc43)c(C)o2)cc1	0%	18µM*	u	-26%	u
CCC(=O)Nc1nc2ccc(S(C)(=O)=O)cc2s1	0%	7%	-5%	-14%	-9%
Cc1ccc(OCC(=O)Nc2cccc(O)c2)cc1C	0%	18%	-1%	-7%	2%
O=C(c1ccc2c(c1)N(Cc1ccccc1Cl)C(=O)c1ccccc1S2)N1CCCC1	5%	x	-27%	-16%	-5%
C#CCN(C[C@@H]1[C@@H](OC(=O)NCc2ccco2)[C@@H](OC(=O)NCc2ccco2)Cn2c(=O)ccc(=O)n21)S(=O)(=O)c1ccc(C)cc1	-6%	x	u	-34%	x
COC(=O)[C@]1(CC(C)C)N[C@H](c2ccc(SC3CCCCC3)c(OC)c2)[C@@H]2C(=O)N(C)C(=O)[C@@H]21	0%	u	-13%	-19%	-7%
COc1cccc(C(=O)Nc2ccccc2N2CCCC2)c1	0%	15%	u	2%	20%
COc1cc(NC(=O)c2c(F)cccc2F)nc(OC)n1	3%	x	10%	-12%	15%
O=C(NC(c1ccccc1)c1c(O)ccc2ccccc12)c1ccccc1Cl (centres undefined)	0%	u	u	-77%	u
CN(Cc1ccc(OCC(O)CN2CCCCC2)cc1)Cc1ccnc2ccccc12 (centres undefined)	5%	5.8µM*	u	-42%	-2%
O=C(NCCOc1ccccc1F)c1cccc(S(=O)(=O)N2CCN(c3ccccc3)CC2)c1	2%	4.6µM*	u	-18%	-7%
CCN1C(=O)c2ccccc2Sc2ccc(NC(=O)COc3ccc(Cl)cc3)cc21	6%	x	-40%	10%	9%
CCOc1ccc(NC(=O)c2nc(S(=O)(=O)Cc3ccc(C)cc3)ncc2Cl)cc1	x	x	u	13µM*	x
SMILES	Nrf2 ARE act	Nrf2 block	TGFb SMAD3 inh	HepG2 tox	A549 tox
Cc1ccc(OCC(=O)N/N=C\c2ccc(C)o2)c([N+](=O)[O-])c1	7%	5%	27%	4%	3%
CCc1ccc(NC(=O)C2CCN(S(=O)(=O)c3ccc4c(c3)CC(C)N4C(C)=O)CC2)cc1 (centres undefined)	2%	16µM*	u	-17%	-1%
C/C(=N\Nc1ccc(F)cc1)c1ccc(N2CCOCC2)c(F)c1	3%	3%	-9%	-5%	5%
Cc1noc(C)c1CSCC(=O)N1CCN(c2ccc([N+](=O)[O-])cc2)CC1	5%	21µM*	-6%	-3%	u
COc1ccc(OC)c(NC(=O)Cn2c(=O)n(-c3cccc(C)c3)c(=O)c3c2c2cc(C)ccc2n3C)c1	-1%	-9%[9.27 µM]	-19%	-19%	-8%
COC(=O)/C=C1/S/C(=N/N=C/c2ccco2)NC1=O	10µM*	-5%	3%	17%	-20%
COC(=O)c1ccc(NC(=O)CCc2c(C)nc3c(c(C)nn3C(C)(C)C)c2C)cc1	-4%	u	16µM*	-47%	-13%
CCOc1cccc(C(=O)Nc2ccc3oc(-c4cccnc4)nc3c2)c1	0%	9.2µM*	-13%	11%	-10%
CC1(C2CC2)NC(=O)N(CC(=O)N2CCN(c3cccc(C(F)(F)F)c3)CC2)C1=O (centres undefined)	0%	12µM*	10%	-43%	-20%
Cc1cccc(NC(=O)CC2S/C(=N/c3nccs3)N(C)C2=O)c1 (centres undefined)	-1%	-15%	28%	-20%	-4%
O=[N+]([O-])c1cccnc1Oc1ccc(F)cc1F	-1%	1%	0%	11%	-2%
COc1ccc(C(=O)NC(Nc2ccc(C)cc2)C(Cl)(Cl)Cl)cc1 (centres undefined)	4%	21µM*	11µM*	-6%	u
Cc1cccc(-n2ncc3c2CCCC3NC(=O)Cc2c(C)noc2C)c1C (centres undefined)	-1%	8.2µM*	1%	6%	-9%
Cc1ccc(S(=O)(=O)N2CCN(C(=O)CNC(=O)c3ccc(Cl)cc3)CC2)cc1	1%	21µM*	24%	-20%	0%
O=C(N(c1ccccc1)c1ccccc1)N(c1ccccc1)c1ccccc1	4%	u	16µM*	-10%	-9%
S=C(N=Nc1ccccc1)NNc1ccccc1	u	u	-17%	-5%	u
CN(C)CCCNc1nc2cc(-c3cccc(C(F)(F)F)c3)sc2c(=O)n1C	u	x	u	-93%	x
CCc1cc2c(NCc3ccco3)ncnc2s1	3.5µM*	u	13%	2%	7%
COc1ccc(-c2ccc(OC)c([C@H]3[C@H]4C=CC[C@@H](C)[C@@H]4C(=O)N3Cc3ccccc3)c2)cc1OC	0%	u	-5%	-1%	-9%
O=c1ccncn1C1OC(CO)C(O)C1O (centres undefined)	2%	11%	-6%	8%	-5%
CCC(C)Nc1nc(-c2cccc(OC)c2O)nc2ccccc12 (centres undefined)	-2%	21µM*	u	-9%	u
C=C1C(=O)[C@@]23[C@H](O)C[C@@H]4C(C)(C)CC[C@H](O)[C@@]4(C)[C@@H]2CC[C@@H]1[C@H]3O	-3%	18µM*	0.89µM*	8.9µM*	u
Cc1ccc2cc3c(NC(=O)c4ccco4)nn(C)c3nc2c1	3.2µM*	u	-3%	-10%	2%
